# Pf Dd2 inh: P. falciparum Dd2 growth inhibition | activity change, % at 10 µM | AID 1159554 | actives 2.3% (n = 94,000) | SYBR Green, 72 h; active compounds read low; in the data active = activity change below about -80%
# T cruzi growth: T. cruzi proliferation inhibition; T. cruzi beta-gal in NIH3T3, GalScreen luminescence, 90 h; inhibition, % at 8.34 µM; actives 5.9% (n = 77,000); AID 624255;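 active = mean inhibition above about 93%, with at least 55% of replicates each passing it, limit read from the data, passing the limit was not always enough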
# C diff HTS: inhibitors of Clostridium difficile growth; growth activity, negative = inhibition, % at 16 µg/mL (by protocol); Clostridium difficile clinical isolate growth, OD600, 24 h; active compounds read low; actives 0.25% (n = 86,000); AID 1259249;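 active = mean growth activity at or below -80% and every replicate also at or below -80%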;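 note: 0% = DMSO wells and -100% = levofloxacin 16 µg/mL wells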
# The depositor's hits bear a star; nt = no result shown; ! = not active in a repeat. A selection: hits, their analogues and other compounds. The true share with any hit is near 6.8%.
SMILES,Pf Dd2 inh,T cruzi growth,C diff HTS
O=C(C[C@@H]1CC[C@@H]2[C@H](COC[C@H](O)CN2C(=O)Nc2ccc(Cl)c(Cl)c2)O1)NCc1ccc(F)cc1,-1,59,-96*
C[C@@H]1CN([C@H](C)CO)C(=O)c2cccc(NC(=O)c3ccc(-c4nccs4)cc3)c2O[C@H]1CN(C)Cc1ccccc1,-19,67,-5
C[C@@H]1CCCCO[C@H](CN(C)S(=O)(=O)c2ccc(F)cc2)[C@@H](C)CN([C@@H](C)CO)C(=O)c2cc(NC(=O)C3CCCCC3)ccc2O1,-75,75,1
C[C@@H]1CN([C@@H](C)CO)S(=O)(=O)c2ccc(-c3ccncc3)cc2O[C@@H]1CN(C)C,1,7,-5
COc1ccc(S(=O)(=O)Nc2cccc3c2O[C@@H](CN(C)C(=O)Nc2ccc4c(c2)OCO4)[C@@H](C)CN([C@H](C)CO)C3=O)cc1,0,2,-6
CC(C)CC#Cc1ccc2c(c1)O[C@H](CN(C)C(=O)C1CC1)[C@@H](C)CN([C@H](C)CO)S2(=O)=O,-41,86,nt
O=C(C[C@@H]1CC[C@@H]2[C@H](COC[C@H](O)CN2C(=O)Nc2cc(Cl)cc(Cl)c2)O1)N1CCOCC1,nt,-25,-101*!
COc1ccc(CNC(=O)N(C)C[C@H]2OCc3ccccc3-c3ccccc3C(=O)N([C@H](C)CO)C[C@H]2C)cc1,18,63,-2
CCC(=O)N1CCC2(CC1)CN[C@@H](CO)c1c2c2ccc(OC)cc2n1C,-56,nt,5
COc1ccc2c3c([nH]c2c1)[C@@H](CO)N(Cc1ccccc1F)CC31CCN(C(=O)C2CCC2)CC1,-75,nt,0
COc1ccc(S(=O)(=O)N(C)C[C@H]2OCCCC[C@H](C)Oc3ccc(NC(=O)NC4CCCCC4)cc3C(=O)N([C@@H](C)CO)C[C@H]2C)cc1,-81*,67,4
COCC#Cc1cnc2c(c1)C(=O)N([C@H](C)CO)C[C@@H](C)[C@H](CN(C)Cc1ccc3c(c1)OCO3)O2,-3,nt,4
CS(=O)(=O)N1CC2(C1)[C@@H](c1ccccc1)[C@@H](CO)N2CC1CC1,23,nt,-2
CO[C@@H]1CN(C)C(=O)c2ccc(NC(=O)c3ccccn3)cc2OC[C@@H](C)N(CCC(F)(F)F)C[C@H]1C,-20,25,nt
Cc1cccc(-c2ccc([C@@H]3[C@@H]4CN(C(=O)CN(C)C)C[C@H]3N4)cc2)c1,-85*,nt,29
O=C(N[C@H]1CC[C@H](CCNS(=O)(=O)c2ccc(F)cc2)O[C@@H]1CO)C1CCCC1,28,nt,0
C[C@H](CO)N1C[C@H](C)[C@H](CN(C)C(=O)Nc2ccc(C(F)(F)F)cc2)OCCCC[C@H](C)Oc2ccc(NC(=O)CCC(F)(F)F)cc2C1=O,-2,102,-3
C[C@@H]1CN([C@H](C)CO)C(=O)c2cc(C#Cc3cccnc3)cnc2O[C@@H]1CN(C)C,-33,nt,-6
CO[C@H]1CN(C)C(=O)c2ccc(NS(C)(=O)=O)cc2OC[C@@H](C)N(C(=O)C2CCOCC2)C[C@H]1C,-6,29,nt
COc1ccc2c3c(n(C)c2c1)[C@H](CO)N(Cc1ccccc1F)CC31CN(C(=O)C2CCCC2)C1,-12,nt,5
C[C@@H]1CN([C@@H](C)CO)S(=O)(=O)c2ccc(/C=C/c3ccccc3)cc2O[C@H]1CN(C)Cc1ccc(C(=O)O)cc1,-43,84,-97*
Cc1noc(C)c1S(=O)(=O)Nc1ccc2c(c1)C(=O)N([C@H](C)CO)C[C@H](C)[C@H](CN(C)Cc1ccc(C(=O)Nc3ccccc3N)cc1)OCCCC[C@@H](C)O2,-86*,nt,0
Cc1ccc(S(=O)(=O)Nc2ccc3c(c2)C(=O)N([C@@H](C)CO)C[C@@H](C)[C@@H](CN(C)C(=O)Nc2ccc4c(c2)OCO4)OCCCC[C@@H](C)O3)cc1,-68,nt,8
O=C(C1CCOCC1)N1C[C@H]2[C@@H](c3ccccc31)[C@@H](CO)N2C(=O)c1ccccc1,-3,21,7
COc1ccc(S(=O)(=O)N(C)C[C@@H]2OCCCC[C@H](C)Oc3ccc(NC(=O)c4ccccc4)cc3C(=O)N([C@H](C)CO)C[C@H]2C)cc1,-83*,61,2
SMILES,Pf Dd2 inh,T cruzi growth,C diff HTS
COc1ccc2c3c([nH]c2c1)[C@H](CO)N(Cc1cccc(Cl)c1)CC31CN(C(C)=O)C1,-83*,nt,4
COc1ccc2c3c(n(C)c2c1)[C@@H](CO)N(C(=O)c1ccc(F)cc1)CC31CN(C(=O)Nc2ccc(F)cc2)C1,-89*,nt,3
COc1ccc(-c2ccc([C@@H]3[C@@H](CO)N4C(=O)CN(C(=O)c5ccc6c(c5)OCO6)C[C@H]34)cc2)cc1,-21,nt,6
O=C(NCC[C@@H]1CC[C@H](NS(=O)(=O)c2cccc(F)c2)[C@@H](CO)O1)Nc1cc(F)ccc1F,16,12,-3
C[C@@H]1CN([C@H](C)CO)C(=O)c2cccc(NS(=O)(=O)c3ccc(Cl)cc3)c2O[C@@H]1CN(C)Cc1ccc(C(=O)Nc2ccccc2N)cc1,-87*,93,2
O=C(C[C@H]1C=C[C@H](NC(=O)Cc2ccccn2)[C@H](CO)O1)NCCc1ccccc1,-92*,nt,-4
O=S(=O)(c1ccccc1)N1[C@@H]2CNC[C@H]1C2c1ccc(-c2cccc(F)c2)cc1 (stereo partly drawn),-23,nt,1
C[C@@H]1CN([C@@H](C)CO)S(=O)(=O)c2ccc(C#CC3CC3)cc2O[C@@H]1CN(C)Cc1ccccc1F,-3,77,28
Cc1ccc(S(=O)(=O)N(C)C[C@@H]2Oc3ccc(NC(=O)CCCCCC(=O)Nc4ccccc4N)cc3C(=O)N([C@@H](C)CO)C[C@@H]2C)cc1,-89*,nt,-1
COc1ccc(S(=O)(=O)Nc2ccc3c(c2)C(=O)N([C@@H](C)CO)C[C@@H](C)[C@@H](CN(C)S(=O)(=O)c2ccc(F)cc2)OCCCC[C@H](C)O3)cc1,-63,44,11
O=C(CC1CC1)N1[C@@H]2CN(S(=O)(=O)c3ccccc3)c3ccccc3[C@@H]2[C@@H]1CO,-14,10,2
C[C@H](CO)N1C[C@H](C)[C@H](CN(C)Cc2ccc(C(=O)Nc3ccccc3N)cc2)Oc2c(NS(=O)(=O)c3ccc(Cl)cc3)cccc2C1=O,-89*,nt,9
C[C@@H]1CN([C@H](C)CO)C(=O)c2cc(-c3ccc(C#N)cc3)cnc2O[C@H]1CN(C)C(=O)Nc1ccc(C(F)(F)F)cc1,-94*,nt,nt
Cc1noc(C)c1S(=O)(=O)N(C)C[C@H]1OCCCC[C@H](C)Oc2ccc(NC(=O)Nc3ccc(C(F)(F)F)cc3)cc2C(=O)N([C@@H](C)CO)C[C@@H]1C,-83*,89*,4
C[C@@H]1CN([C@@H](C)CO)C(=O)c2cccc(NC(=O)c3nc4ccccc4s3)c2O[C@@H]1CN(C)Cc1ccccc1,-39,88,2
CCNC(=O)[C@H]1[C@H](CO)[C@H]2Cn3c(ccc(-c4cccnc4)c3=O)[C@@H]1N2Cc1ccccc1,-3,7,1
